# From publication PMC7862700, “An all-to-all approach to the identification of sequence-specific readers for epigenetic DNA modifications on cytosine”
# Legend:
# Assay in all cases: DAPPL (digital affinity profiling via proximity ligation, sequencing); 10 mM Tris-HCl pH 7.5, 50 mM NaCl, 1 mM DTT, 4% glycerol, room temperature, 30 min; GST-TFs on glutathione beads, 16-mer random dsDNA library, 0.1% formaldehyde crosslink after washing; high values mean tight binding
# FLI1 = target: T1, FLI1 (Homo sapiens, UniProt Q01543 1-452); conditions: protein: recombinant; tags: N-terminal GST; dsDNA, one strand shown
# T1 sequence: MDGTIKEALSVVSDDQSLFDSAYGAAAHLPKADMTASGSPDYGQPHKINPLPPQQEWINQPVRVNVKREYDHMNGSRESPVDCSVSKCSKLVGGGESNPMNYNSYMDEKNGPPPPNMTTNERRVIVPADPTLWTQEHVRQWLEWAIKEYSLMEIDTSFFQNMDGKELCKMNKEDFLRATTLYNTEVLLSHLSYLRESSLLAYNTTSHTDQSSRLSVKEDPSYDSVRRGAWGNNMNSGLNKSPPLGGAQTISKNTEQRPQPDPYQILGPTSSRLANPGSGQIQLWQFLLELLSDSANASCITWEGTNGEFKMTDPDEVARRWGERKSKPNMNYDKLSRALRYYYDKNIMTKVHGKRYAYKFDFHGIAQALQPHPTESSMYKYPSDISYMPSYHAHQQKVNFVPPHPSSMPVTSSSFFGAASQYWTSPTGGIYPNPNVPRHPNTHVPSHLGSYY
# Method in brief: (§1)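 Binding signal is defined as a hexamer's read frequency for one factor over its frequency for the tag-only sample. To obtain reads, GST-fused human transcription factors were expressed in yeast, captured on glutathione beads, barcoded with DNA and pooled with that sample. Pools met 200 nmole of a 16-mer random double-stranded DNA library in Tris/NaCl/DTT/glycerol buffer for 30 min at room temperature before washing, 0.1% formaldehyde crosslinking, proximity ligation (BsaI/T4 ligase, 1 h, 37 °C), PCR and Illumina NextSeq500 sequencing.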
# ELK1 = target: T2, ELK1 (Homo sapiens, UniProt P19419 1-428); conditions: protein: recombinant; tags: N-terminal GST; dsDNA, one strand shown
# T2 sequence: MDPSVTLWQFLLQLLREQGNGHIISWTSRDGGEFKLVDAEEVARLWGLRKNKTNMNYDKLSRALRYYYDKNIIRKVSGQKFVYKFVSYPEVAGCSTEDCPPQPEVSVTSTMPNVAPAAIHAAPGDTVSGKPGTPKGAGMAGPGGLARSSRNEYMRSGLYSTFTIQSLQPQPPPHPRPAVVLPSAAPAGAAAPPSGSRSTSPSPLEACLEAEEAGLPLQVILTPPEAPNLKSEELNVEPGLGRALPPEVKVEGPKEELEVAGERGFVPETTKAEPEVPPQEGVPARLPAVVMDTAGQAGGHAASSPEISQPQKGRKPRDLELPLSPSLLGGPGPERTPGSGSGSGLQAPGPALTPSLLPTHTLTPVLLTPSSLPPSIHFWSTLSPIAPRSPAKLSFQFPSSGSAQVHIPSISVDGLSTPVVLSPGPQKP
# Method in brief: as §1
# GABPA = target: T3, GABPA (Homo sapiens, UniProt Q06546 1-454); conditions: protein: recombinant; tags: N-terminal GST; dsDNA, one strand shown
# T3 sequence: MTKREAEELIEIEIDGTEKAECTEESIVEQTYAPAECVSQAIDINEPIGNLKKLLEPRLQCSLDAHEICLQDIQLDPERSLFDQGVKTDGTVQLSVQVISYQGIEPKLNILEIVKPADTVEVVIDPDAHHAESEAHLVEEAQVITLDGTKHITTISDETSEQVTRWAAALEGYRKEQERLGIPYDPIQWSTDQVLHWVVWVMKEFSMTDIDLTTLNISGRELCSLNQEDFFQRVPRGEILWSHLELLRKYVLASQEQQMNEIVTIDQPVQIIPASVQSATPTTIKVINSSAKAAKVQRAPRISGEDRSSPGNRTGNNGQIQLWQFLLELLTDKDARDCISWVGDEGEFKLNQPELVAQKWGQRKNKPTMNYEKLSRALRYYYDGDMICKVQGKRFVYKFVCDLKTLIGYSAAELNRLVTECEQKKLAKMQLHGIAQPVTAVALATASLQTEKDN
# Method in brief: as §1
# ERG = target: T4, ERG (Homo sapiens, UniProt P11308 1-479); conditions: protein: recombinant; tags: N-terminal GST; dsDNA, one strand shown
# T4 sequence: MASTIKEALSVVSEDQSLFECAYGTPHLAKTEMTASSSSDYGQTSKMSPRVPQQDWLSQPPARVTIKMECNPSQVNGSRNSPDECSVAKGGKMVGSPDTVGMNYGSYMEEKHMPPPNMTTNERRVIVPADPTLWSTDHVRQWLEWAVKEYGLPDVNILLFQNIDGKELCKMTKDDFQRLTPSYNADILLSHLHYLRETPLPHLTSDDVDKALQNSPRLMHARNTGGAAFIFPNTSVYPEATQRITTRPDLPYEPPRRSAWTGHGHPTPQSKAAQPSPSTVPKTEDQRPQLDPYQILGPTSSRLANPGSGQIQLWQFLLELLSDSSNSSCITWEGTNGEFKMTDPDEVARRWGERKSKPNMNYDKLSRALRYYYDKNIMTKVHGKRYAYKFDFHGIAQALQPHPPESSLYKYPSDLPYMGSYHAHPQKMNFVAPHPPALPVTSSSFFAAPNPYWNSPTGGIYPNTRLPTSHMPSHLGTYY
# Method in brief: as §1
# ELF1 = ELF1 (Homo sapiens, UniProt P32519 1-619); conditions: protein: recombinant; tags: N-terminal GST; dsDNA, one strand shown
# ELF1, sequence (P32519 whole entry): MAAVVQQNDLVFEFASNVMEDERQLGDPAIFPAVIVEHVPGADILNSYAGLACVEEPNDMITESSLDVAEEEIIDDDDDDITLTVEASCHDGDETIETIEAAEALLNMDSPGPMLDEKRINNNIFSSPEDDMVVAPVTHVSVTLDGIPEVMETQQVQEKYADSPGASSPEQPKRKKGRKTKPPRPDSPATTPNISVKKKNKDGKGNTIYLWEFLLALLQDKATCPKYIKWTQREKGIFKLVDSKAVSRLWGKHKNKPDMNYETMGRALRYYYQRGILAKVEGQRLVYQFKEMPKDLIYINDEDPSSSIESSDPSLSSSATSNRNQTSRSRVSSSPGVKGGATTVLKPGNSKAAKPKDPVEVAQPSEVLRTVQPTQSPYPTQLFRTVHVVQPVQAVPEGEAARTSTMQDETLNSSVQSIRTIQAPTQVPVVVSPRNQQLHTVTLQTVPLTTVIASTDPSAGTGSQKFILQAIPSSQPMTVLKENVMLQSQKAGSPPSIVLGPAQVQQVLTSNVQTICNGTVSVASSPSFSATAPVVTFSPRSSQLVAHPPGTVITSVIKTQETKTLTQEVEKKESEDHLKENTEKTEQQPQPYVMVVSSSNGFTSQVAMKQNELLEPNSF
# Method in brief: as §1
# EHF = target: T5, EHF (Homo sapiens, UniProt Q9NZC4 1-300); conditions: protein: recombinant; tags: N-terminal GST; dsDNA, one strand shown
# T5 sequence: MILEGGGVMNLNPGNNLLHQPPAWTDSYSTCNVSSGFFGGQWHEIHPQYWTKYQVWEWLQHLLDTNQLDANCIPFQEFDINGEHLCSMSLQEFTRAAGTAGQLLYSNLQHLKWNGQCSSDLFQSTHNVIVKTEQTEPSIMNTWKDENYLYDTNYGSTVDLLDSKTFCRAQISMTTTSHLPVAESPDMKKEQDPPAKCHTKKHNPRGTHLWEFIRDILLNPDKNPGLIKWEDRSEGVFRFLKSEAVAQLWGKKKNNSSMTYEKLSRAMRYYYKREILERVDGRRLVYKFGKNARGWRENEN
# Method in brief: as §1
# SPI1 = SPI1 (Homo sapiens, UniProt P17947 1-270); conditions: protein: recombinant; tags: N-terminal GST; dsDNA, one strand shown
# Method in brief: as §1
# SPIB = SPIB (Homo sapiens, UniProt Q01892 1-262); conditions: protein: recombinant; tags: N-terminal GST; dsDNA, one strand shown
# SPIB, sequence (Q01892 whole entry): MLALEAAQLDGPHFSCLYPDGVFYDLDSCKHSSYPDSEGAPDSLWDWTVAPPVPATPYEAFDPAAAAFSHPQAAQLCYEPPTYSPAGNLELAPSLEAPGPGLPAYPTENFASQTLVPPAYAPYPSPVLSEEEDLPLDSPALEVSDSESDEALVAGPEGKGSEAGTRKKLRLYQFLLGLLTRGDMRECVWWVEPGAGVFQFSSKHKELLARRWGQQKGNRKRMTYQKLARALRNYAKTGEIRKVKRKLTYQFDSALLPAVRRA
# Method in brief: as §1
# ELK3 = target: T6, ELK3 (Homo sapiens, UniProt P41970 1-407); conditions: protein: recombinant; tags: N-terminal GST; dsDNA, one strand shown
# T6 sequence: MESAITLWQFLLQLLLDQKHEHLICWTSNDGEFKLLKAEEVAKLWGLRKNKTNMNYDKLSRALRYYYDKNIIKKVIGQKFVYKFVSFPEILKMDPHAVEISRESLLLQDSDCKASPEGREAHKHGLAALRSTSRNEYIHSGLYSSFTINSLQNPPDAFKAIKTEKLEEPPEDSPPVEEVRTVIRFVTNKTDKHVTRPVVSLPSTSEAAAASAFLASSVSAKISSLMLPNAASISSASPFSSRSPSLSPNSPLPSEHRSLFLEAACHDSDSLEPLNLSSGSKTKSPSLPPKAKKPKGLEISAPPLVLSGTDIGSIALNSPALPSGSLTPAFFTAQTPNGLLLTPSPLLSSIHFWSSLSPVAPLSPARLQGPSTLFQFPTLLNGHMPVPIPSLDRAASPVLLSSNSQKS
# Method in brief: as §1
# FEV = target: T7, FEV (Homo sapiens, UniProt Q99581 1-238); conditions: protein: recombinant; tags: N-terminal GST; dsDNA, one strand shown
# T7 sequence: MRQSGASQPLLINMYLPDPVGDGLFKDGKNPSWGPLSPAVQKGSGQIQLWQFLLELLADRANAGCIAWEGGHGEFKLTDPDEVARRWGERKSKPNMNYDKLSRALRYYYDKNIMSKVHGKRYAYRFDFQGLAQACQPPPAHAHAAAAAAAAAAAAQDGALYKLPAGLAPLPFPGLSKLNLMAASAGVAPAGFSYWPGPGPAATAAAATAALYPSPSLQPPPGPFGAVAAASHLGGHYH
# Method in brief: as §1
# ETV5 = ETV5 (Homo sapiens, UniProt P41161 1-510); conditions: protein: recombinant; tags: N-terminal GST; dsDNA, one strand shown
# ETV5, sequence (P41161 whole entry): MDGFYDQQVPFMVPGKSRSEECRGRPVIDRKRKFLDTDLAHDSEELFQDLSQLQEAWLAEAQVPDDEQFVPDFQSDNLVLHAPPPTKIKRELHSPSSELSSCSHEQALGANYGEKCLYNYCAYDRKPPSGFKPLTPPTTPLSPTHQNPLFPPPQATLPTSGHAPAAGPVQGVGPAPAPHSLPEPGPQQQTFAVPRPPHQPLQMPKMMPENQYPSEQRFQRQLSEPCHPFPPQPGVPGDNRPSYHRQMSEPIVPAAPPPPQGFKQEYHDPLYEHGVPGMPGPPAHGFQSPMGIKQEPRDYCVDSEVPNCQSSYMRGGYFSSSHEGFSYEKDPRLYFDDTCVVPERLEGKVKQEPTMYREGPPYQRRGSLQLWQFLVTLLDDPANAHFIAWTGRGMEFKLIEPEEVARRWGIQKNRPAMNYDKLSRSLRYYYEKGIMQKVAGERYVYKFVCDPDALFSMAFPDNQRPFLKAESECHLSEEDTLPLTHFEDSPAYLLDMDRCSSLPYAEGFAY
# Method in brief: as §1
# HSF1 = HSF1 (Homo sapiens, UniProt Q00613 1-529); conditions: protein: recombinant; tags: N-terminal GST; chain copies: 3; dsDNA, one strand shown
# HSF1, sequence (Q00613 whole entry): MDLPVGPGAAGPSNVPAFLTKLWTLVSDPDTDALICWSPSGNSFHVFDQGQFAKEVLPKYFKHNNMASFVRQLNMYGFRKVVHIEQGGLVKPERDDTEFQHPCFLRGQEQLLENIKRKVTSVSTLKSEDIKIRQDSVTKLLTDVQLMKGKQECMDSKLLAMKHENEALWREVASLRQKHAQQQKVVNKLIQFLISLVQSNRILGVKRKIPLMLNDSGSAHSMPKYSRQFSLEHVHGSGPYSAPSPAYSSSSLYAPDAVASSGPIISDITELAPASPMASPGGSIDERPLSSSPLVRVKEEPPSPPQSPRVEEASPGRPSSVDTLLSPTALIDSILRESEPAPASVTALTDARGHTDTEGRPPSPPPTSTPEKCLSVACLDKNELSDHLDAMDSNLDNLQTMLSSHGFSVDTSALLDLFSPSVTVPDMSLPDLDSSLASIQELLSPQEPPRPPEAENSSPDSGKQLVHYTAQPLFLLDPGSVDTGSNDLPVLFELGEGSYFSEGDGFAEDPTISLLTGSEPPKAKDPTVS
# Method in brief: as §1
# SPIC = target: T8, SPIC (Homo sapiens, UniProt Q8N5J4 1-248); conditions: protein: recombinant; tags: N-terminal GST; dsDNA, one strand shown
# T8 sequence: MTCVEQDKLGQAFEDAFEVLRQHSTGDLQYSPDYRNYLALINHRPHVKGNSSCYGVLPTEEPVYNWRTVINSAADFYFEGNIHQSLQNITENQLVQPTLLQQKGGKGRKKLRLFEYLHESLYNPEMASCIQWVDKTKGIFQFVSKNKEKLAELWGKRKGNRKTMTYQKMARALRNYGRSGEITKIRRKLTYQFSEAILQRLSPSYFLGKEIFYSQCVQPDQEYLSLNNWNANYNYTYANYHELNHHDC
# Method in brief: as §1
# ELF4 = ELF4 (Homo sapiens, UniProt Q99607 1-663); conditions: protein: recombinant; tags: N-terminal GST; dsDNA, one strand shown
# ELF4, sequence (Q99607 whole entry): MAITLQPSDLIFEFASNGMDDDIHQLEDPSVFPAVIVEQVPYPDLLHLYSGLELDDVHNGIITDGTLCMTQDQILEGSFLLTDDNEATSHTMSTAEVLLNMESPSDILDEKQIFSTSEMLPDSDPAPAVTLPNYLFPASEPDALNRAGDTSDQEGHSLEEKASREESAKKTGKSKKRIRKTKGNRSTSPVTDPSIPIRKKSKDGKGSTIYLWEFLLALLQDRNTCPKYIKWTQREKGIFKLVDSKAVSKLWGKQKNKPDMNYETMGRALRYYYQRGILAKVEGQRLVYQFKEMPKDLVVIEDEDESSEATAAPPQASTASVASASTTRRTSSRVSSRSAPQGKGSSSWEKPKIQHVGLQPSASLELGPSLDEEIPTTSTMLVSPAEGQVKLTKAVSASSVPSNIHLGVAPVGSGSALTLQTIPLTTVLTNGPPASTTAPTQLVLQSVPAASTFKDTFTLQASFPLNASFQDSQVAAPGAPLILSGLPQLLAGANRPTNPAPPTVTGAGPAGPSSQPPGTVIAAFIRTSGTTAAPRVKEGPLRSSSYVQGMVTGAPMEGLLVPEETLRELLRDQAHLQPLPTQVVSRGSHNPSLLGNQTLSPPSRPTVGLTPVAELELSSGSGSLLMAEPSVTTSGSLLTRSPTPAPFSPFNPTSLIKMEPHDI
# Method in brief: as §1
# ELK4 = target: T9, ELK4 (Homo sapiens, UniProt P28324-2 1-405); conditions: protein: recombinant; tags: N-terminal GST; dsDNA, one strand shown
# T9 sequence: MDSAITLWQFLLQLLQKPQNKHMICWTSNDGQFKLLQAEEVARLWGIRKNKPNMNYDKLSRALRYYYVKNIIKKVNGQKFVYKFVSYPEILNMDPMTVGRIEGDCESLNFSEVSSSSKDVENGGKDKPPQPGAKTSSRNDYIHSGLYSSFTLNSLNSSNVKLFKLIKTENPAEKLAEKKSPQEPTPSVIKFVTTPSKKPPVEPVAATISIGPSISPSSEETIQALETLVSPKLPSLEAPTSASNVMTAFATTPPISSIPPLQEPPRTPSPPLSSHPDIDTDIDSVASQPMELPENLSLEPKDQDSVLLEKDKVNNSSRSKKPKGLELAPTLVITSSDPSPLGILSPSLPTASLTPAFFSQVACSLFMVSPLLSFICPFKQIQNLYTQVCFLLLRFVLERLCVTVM
# Method in brief: as §1
# ETV2 = target: T10, ETV2 (Homo sapiens, UniProt O00321 1-342); conditions: protein: recombinant; tags: N-terminal GST; dsDNA, one strand shown
# T10 sequence: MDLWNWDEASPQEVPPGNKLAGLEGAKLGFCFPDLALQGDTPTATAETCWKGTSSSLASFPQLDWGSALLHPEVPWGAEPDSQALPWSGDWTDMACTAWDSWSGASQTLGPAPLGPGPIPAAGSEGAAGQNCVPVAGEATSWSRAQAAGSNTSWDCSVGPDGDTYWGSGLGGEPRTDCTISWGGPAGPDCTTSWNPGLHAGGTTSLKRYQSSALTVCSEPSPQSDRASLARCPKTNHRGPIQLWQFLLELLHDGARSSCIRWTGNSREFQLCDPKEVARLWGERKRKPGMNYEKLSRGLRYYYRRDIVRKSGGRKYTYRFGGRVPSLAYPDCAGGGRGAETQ
# Method in brief: as §1
# ELF3 = target: T11, ELF3 (Homo sapiens, UniProt P78545 1-371); conditions: protein: recombinant; tags: N-terminal GST; dsDNA, one strand shown
# T11 sequence: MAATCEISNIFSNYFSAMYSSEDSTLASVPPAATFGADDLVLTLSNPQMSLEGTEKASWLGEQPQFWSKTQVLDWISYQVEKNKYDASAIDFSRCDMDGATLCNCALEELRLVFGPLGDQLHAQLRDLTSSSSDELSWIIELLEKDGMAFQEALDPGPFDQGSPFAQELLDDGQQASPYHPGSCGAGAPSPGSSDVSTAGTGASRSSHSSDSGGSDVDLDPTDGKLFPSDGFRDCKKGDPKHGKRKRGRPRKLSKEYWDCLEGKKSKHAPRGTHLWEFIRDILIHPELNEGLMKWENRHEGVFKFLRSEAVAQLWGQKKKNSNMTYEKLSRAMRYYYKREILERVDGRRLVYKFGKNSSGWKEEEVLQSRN
# Method in brief: as §1
# CRX = CRX (Homo sapiens, UniProt O43186 1-299); conditions: protein: recombinant; tags: N-terminal GST; dsDNA, one strand shown
# CRX, sequence (O43186 whole entry): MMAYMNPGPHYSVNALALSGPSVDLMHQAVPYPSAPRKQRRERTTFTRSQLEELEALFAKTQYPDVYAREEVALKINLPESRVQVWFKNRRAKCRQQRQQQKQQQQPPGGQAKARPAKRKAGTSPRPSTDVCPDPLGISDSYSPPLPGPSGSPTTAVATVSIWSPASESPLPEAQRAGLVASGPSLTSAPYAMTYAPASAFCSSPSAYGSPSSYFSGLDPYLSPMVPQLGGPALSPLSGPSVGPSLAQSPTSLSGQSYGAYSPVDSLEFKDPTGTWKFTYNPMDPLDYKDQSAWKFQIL
# Method in brief: as §1
# ETV1 = ETV1 (Homo sapiens, UniProt P50549 1-477); conditions: protein: recombinant; tags: N-terminal GST; dsDNA, one strand shown
# ETV1, sequence (P50549 whole entry): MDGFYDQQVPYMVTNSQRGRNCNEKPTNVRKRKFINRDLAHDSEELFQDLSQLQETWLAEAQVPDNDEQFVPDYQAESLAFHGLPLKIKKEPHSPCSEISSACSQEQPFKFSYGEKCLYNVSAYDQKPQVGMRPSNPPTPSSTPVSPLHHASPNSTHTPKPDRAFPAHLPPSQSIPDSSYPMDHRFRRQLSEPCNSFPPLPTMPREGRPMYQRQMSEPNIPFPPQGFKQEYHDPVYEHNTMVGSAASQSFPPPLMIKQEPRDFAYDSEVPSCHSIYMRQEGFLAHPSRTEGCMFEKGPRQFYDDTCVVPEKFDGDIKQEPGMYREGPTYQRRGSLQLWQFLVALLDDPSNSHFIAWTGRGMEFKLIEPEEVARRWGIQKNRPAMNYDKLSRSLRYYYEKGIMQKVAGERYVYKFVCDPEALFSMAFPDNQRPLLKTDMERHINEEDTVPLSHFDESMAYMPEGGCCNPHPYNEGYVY
# Method in brief: as §1
sequence,measurement,setting,value
AATCAC,binding signal,FLI1,"1.03 fold enrichment (6-mer frequency, TF over GST control)"
same,binding signal,ELK1,"1.08 fold enrichment (6-mer frequency, TF over GST control)"
same,binding signal,GABPA,"1.15 fold enrichment (6-mer frequency, TF over GST control)"
same,binding signal,ERG,"1.08 fold enrichment (6-mer frequency, TF over GST control)"
same,binding signal,ELF1,"1.14 fold enrichment (6-mer frequency, TF over GST control)"
same,binding signal,EHF,"1.08 fold enrichment (6-mer frequency, TF over GST control)"
same,binding signal,SPI1,"1.12 fold enrichment (6-mer frequency, TF over GST control)"
same,binding signal,SPIB,"1.07 fold enrichment (6-mer frequency, TF over GST control)"
same,binding signal,ELK3,"1.12 fold enrichment (6-mer frequency, TF over GST control)"
same,binding signal,FEV,"1.09 fold enrichment (6-mer frequency, TF over GST control)"
same,binding signal,ETV5,"1.14 fold enrichment (6-mer frequency, TF over GST control)"
same,binding signal,HSF1,"1.08 fold enrichment (6-mer frequency, TF over GST control)"
same,binding signal,SPIC,"1.08 fold enrichment (6-mer frequency, TF over GST control)"
same,binding signal,ELF4,"1.09 fold enrichment (6-mer frequency, TF over GST control)"
same,binding signal,ELK4,"1.11 fold enrichment (6-mer frequency, TF over GST control)"
same,binding signal,ETV2,"1.18 fold enrichment (6-mer frequency, TF over GST control)"
same,binding signal,ELF3,"1.12 fold enrichment (6-mer frequency, TF over GST control)"
same,binding signal,CRX,"1.3 fold enrichment (6-mer frequency, TF over GST control)"
same,binding signal,ETV1,"1.08 fold enrichment (6-mer frequency, TF over GST control)"
